GALR2 agonist: GALR2 (human) receptor agonism; AID 803; activation, % (test concentration not listed); O43603; 140,000 tested, 0.48% active; GALR2-expressing cells, agonist activation read-out; in the data active = activation above about 5%, passing the limit was not always enough;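 note: 0% = vehicle buffer wells and 100% = reference agonist at full effect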
Target sequence (O43603 whole entry, looked up): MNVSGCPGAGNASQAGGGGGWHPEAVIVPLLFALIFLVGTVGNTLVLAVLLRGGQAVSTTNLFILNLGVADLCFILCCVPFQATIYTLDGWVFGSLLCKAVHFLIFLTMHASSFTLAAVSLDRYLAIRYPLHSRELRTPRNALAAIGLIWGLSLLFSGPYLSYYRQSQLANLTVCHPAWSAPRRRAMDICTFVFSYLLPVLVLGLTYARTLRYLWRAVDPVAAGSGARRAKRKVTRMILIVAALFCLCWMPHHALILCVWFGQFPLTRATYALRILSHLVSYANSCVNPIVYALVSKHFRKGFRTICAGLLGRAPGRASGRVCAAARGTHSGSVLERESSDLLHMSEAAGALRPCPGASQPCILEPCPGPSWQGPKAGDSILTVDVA
PLAP activator: human PLAP activation; P05187; purified PLAP enzyme, luminescent substrate read-out; active compounds read high; activation fold at 20 µM; 96,000 tested, 1.2% active; AID 696; in the data active = activation fold above about 2
GALR2 antag: antagonists of human galanin receptor 2 (GALR2); inhibition, % at 4 µM; 140,000 tested, 0.39% active; GALR2-expressing cells, antagonist mode; in the data active = inhibition above about 27%;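 note: cells stimulated with galanin 1-16 at roughly its EC80; 0% = agonist challenge control and 100% = basal control without agonist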
S1P2 agonist: agonists of human S1P2 receptor; 97,000 tested, 0.46% active; activation, % at 4.5 µM; S1P2-expressing cell line, agonist reporter read-out; AID 729; O95136; in the data active = activation above about 16%;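 note: 0% = vehicle low control and 100% = maximal reference agonist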
S1P2 antag: S1P2 (human) receptor antagonism | O95136 | cell-based S1P2 antagonist assay, inhibition at 5 uM | inhibition, % at 5 µM | 97,000 tested, 0.21% active | AID 736; in the data active = inhibition above about 45%;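 note: CRE beta-lactamase reporter cells expressing human S1P2 stimulated with S1P; 0% = agonist at EC80 alone and 100% = agonist plus reference antagonist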
GALR2 ag confirm: confirmation of human galanin receptor 2 (GALR2) agonists; shares compounds with GALR2 agonist; GALR2-expressing cells, agonist activation; activation, % at 5.6 µM; 460 tested, 10% active; AID 864; in the data active = activation above about 8.4%;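 note: 0% = buffer-only vehicle wells and 100% = full reference agonist response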
BLA activ ctr: activates beta-lactamase reporter in GALR2 agonist counterscreen; CHO NFAT-bla reporter, beta-lactamase FRET activation; AID 865; 460 tested, 10% active; activation, % at 5.6 µM; shares compounds with GALR2 agonist;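 active = activation above the screen-wide mean activation plus 3 SD, cut at about 8% in these data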;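 note: 0% = DMSO with PBS wells and 100% = thapsigargin positive control wells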
Starred values were filed as active, the others as inactive; . = not tested or not shown. Sampled rows, rich in hits. Any-hit rate of the full collection: about 2%.

SMILES	GALR2 agonist	PLAP activator	GALR2 antag	S1P2 agonist	S1P2 antag	GALR2 ag confirm	BLA activ ctr
Cc1ccc(Nc2cnn(C34CC5CC(CC(CC(=O)O)(C5)C3)C4)c(=O)c2Cl)cc1	11.1	1.7	-7.8	-2.4	-0.5	-1.0	-2.0
COc1cc(C(=O)O/N=C2/C=C(C)C(=O)C=C2C)cc(OC)c1OC	1.1	.	-4.4	.	.	.	.
Cc1ccccc1NC1=CC(=O)CC(C)(C)C1	-2.5	.	7.5	-4.1	-5.3	.	.
Cc1cccn2c(=O)c(/C=C(\C#N)C(=O)NC3CCS(=O)(=O)C3)c(N3CCC(C)CC3)nc12 (configuration not stated)	4.5	.	-19.2	.	.	.	.
O=C(O)C1C2C=CC3(CN(Cc4ccccn4)C(=O)C13)O2 (configuration not stated)	-3.9	1.1	2.3	-5.2	17.5	.	.
CCCc1nc(S(=O)(=O)Cc2ccc(Cl)cc2Cl)n[nH]1	-1.0	0.7	1.5	2.8	-9.5	.	.
CCOC(=O)C1=C(C)N=C2SC(C(=O)OC)=CC(=O)N2C1c1ccc(F)cc1 (configuration not stated)	9.2	1	7.3	-8.8	8.4	-0.7	-0.8
COc1ccc(C2NC(=S)N3C(c4ccc(OC)cc4)NC(=S)N23)cc1 (configuration not stated)	-2.1	1.6	1.7	-5.4	-7.7	.	.
COC(=O)CCC(=O)Nc1nnc(C(F)(F)F)s1	144.5*	0.9	-4.1	-2.5	-6.1	-0.9	-1.1
CC(C)Cn1c(-c2ccc(Cl)cc2)cnc1SCC(=O)N1CCOCC1	20.9*	1.4	-0.5	-2.0	29.8	-1.4	-1.0
N#C/C(=C\c1ccc(-c2ccc(C(=O)O)cc2)o1)C(=O)NCC1CCCO1 (configuration not stated)	-0.7	.	-0.2	.	.	.	.
Cc1ccc(S(=O)(=O)C(C#N)c2nc3ccccc3nc2N2CC(C)OC(C)C2)cc1C (configuration not stated)	-1.3	1.4	0.2	-7.3	1.2	.	.
O=C(Nc1ccc2c(c1)OCO2)C1CCCN1C(=O)OCc1ccccc1 (configuration not stated)	-2.9	1	16.0	.	.	.	.
CCCNCC(O)COc1ccccc1C(=O)CCc1ccccc1 (configuration not stated)	-0.9	.	14.8	.	.	.	.
CC1(C)CC2(CCO1)CNC(=O)O2 (configuration not stated)	-2.9	1.1	-3.2	-8.0	17.6	.	.
Cn1ncc2c(=O)n(CC(=O)NC34CC5CC(CC(C5)C3)C4)cnc21	-0.7	0.9	-0.5	-7.6	-2.1	.	.
O=C(/C=C/c1ccco1)Nc1sc2c(c1C(=O)O)CCC2	-1.0	1.1	-0.2	0.8	23.2	.	.
Cc1ccc(S(=O)(=O)Nc2cccc3cccnc23)cc1	0.2	1.2	8.4	-4.0	-13.7	.	.
COCCN1C=C(C(=O)OC)C(c2ccccc2C(F)(F)F)C(C(=O)OC)=C1	17.6*	1.2	-2.2	11.1	-14.8	1.6	6.3
O=C(NC(=S)Nc1ccc(NC(=O)c2cccs2)cc1)c1cc2ccccc2o1	10.5*	.	4.5	.	.	3.3	1.7
COC(=O)c1cn(NC(=O)c2cccc(F)c2)c(=O)c2ccccc12	18.4*	0.9	2.0	-3.0	1.8	-1.4	-0.9
CCOC(=O)c1sc(NC(=O)CCCn2nc([N+](=O)[O-])cc2C)c(C(=O)OCC)c1C	-1.6	.	7.9	.	.	.	.
CCOC(=O)N1CCN(c2ccc(C(=O)CC)cc2F)CC1	-0.4	1.1	-1.0	0.1	-2.1	.	.
CCOC(=O)c1ccc(-c2ccc(/C=C(\C#N)C(=O)NCc3cccs3)o2)cc1	9.3*	.	0.0	.	.	9.4*	8.7*
O=C(Cn1c2ccccc2c(=O)c2ccccc21)Nc1ccccc1F	14.9*	.	0.5	.	.	3.2	8.1
SMILES	GALR2 agonist	PLAP activator	GALR2 antag	S1P2 agonist	S1P2 antag	GALR2 ag confirm	BLA activ ctr
Cc1nn(C)c(C(=O)N/N=C/c2ccc(C(F)(F)F)cc2)c1[N+](=O)[O-]	-1.1	.	-0.6	.	.	.	.
Cc1nn(C)c(C)c1/C=N/NC(=O)CCn1cc([N+](=O)[O-])cn1	91.8*	.	-5.4	.	.	-0.9	-1.0
CC(C)(C)c1cc(CCC(=O)NNC(=S)NC(=O)c2ccccc2)cc(C(C)(C)C)c1O	35.3*	.	-5.3	.	.	37.2*	29.2*
CCOC(=O)c1c(C#N)c(SCC(=O)Nc2ccc(OC)cc2)nc2c1CN(CC)CC2	67.2*	1.1	-1.3	-2.5	4.0	0.5	-0.6
Cn1c(=O)[nH]c(=O)c2c1nc(N1CCNCC1)n2Cc1cccc2ccccc12	15.1*	1.2	5.3	-4.0	-5.7	-0.3	-1.4
CCCCCCN1C(=O)C(O)=C(C(C)=O)C1c1ccc(Cl)cc1 (configuration not stated)	-2.7	1.8	4.6	.	.	.	.
O=C(CNC(=O)c1cccc(OC(F)F)c1)OCc1cc(=O)n2cc(Br)ccc2n1	-2.7	.	-4.2	.	.	.	.
Cc1nc2ccc(F)cc2cc1C(=O)NC(C)C	-3.0	0.8	9.2	-6.9	3.1	.	.
CC1(C)Cc2c(C#N)c(NCc3ccco3)nc(-c3ccco3)c2CO1	-2.3	1.2	4.0	.	.	.	.
CCOC(=O)N1CCN(C(=O)C2CCN(S(=O)(=O)c3c(C)cc(C)cc3C)CC2)CC1	18.4*	1.8	-0.5	-2.4	6.0	-1.1	-2.5
CCOC(=O)N1CCN(S(=O)(=O)c2c(C)cc(C)cc2C)CC1	-1.5	1.3	-8.2	0.8	17.2	.	.
O=S(=O)(c1cccc(C(F)(F)F)c1)N1CCN(c2ccccc2)CC1	12.0*	0.9	-8.6	-2.6	0.6	-0.7	-2.7
CC(C)(C)C(=O)NC(=S)Nc1cc(C(F)(F)F)ccc1N1CCOCC1	8.3	1	0.1	3.0	-46.9	0.4	3.5
N#Cc1c(C(F)(F)F)cc(C2CC2)[nH]c1=O	-1.9	0.9	8.0	.	.	.	.
Cc1ccc(/C(N)=N/OC(=O)c2ccco2)cc1	-2.7	.	10.7	-5.7	-12.1	.	.
Cc1ccc(-c2n[nH]c3c2CCC3)cc1	-3.7	1.6	-3.3	-4.7	-10.7	.	.
O=C(CCc1ccccc1)NNC(=S)NC(=O)c1ccccc1	-1.9	1.2	-0.9	-8.5	-1.4	.	.
CCOc1cccc(NC(=O)Cc2cccs2)c1	-0.2	0.8	-6.7	.	.	.	.
CC(C)N1C(=S)SC2CS(=O)(=O)C=C21 (configuration not stated)	-2.8	1.4	-5.6	-7.4	4.7	.	.
CCCOc1ccccc1Nc1nnc(C)c(=O)[nH]1	-3.3	1.3	0.2	-4.6	9.3	.	.
Cn1nnnc1SCC(=O)NCCCc1ccccc1	11.5*	0.9	-4.1	-8.6	23.9	-0.4	-1.9
Cc1nc(NCc2ccco2)c2c(C)c(C)sc2n1	-2.5	1.7	6.0	0.3	2.4	.	.
Cc1cccc(NC(=O)/C(C#N)=C/c2cn(CC(=O)NCc3ccco3)c3ccccc23)c1C	28.8*	.	5.8	.	.	11.4*	8.2*
O=C(Nc1ccc2c(c1)OCO2)OCc1ccccc1	11.6*	1	-1.2	-6.1	6.0	-0.6	-1.0
COc1ccc(C(=O)NN(C)c2nc(-c3ccccc3)nnc2C(F)(F)F)cc1	-1.3	1.1	-0.1	-3.6	5.8	.	.
